# High-throughput results (PubChem)
# Pf growth 48h = Primary qHTS for delayed death inhibitors of the malarial parasite plastid, 48 hour incubation; P. falciparum luciferase growth in erythrocytes, 48 h; Potency, µM (top dose mostly 28.7 µM), hits mostly inhibitors; 5.9% of 310,000 active
#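 In quantitative HTS format, infected erythrocytes bearing luciferase-reporter parasites were treated for a single generation at 37 C. Luminescence after adding detection reagent served as the growth measure.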
# Cycloheximide cs = Cycloheximide Counterscreen for Small Molecule Inhibitors of Shiga Toxin | cell reporter, cycloheximide protein synthesis inhibition counterscreen | max response, % | 12% of 300,000 active | AID 2314, 2010; in the data active means max response mostly above about 13%, no sharp cut-off; inactive means mostly below about 14%; further: read at 38.3 µM for the half of the compounds with a filed dose
# Pf growth 96h = Primary qHTS for delayed death inhibitors of the malarial parasite plastid, 96 hour incubation | P. falciparum luciferase reporter growth, 96 h | Potency, µM (series often up to 28.7 µM), hits mostly inhibitors | 6.9% of 320,000 active | AID 504834, 2011
#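 Luminescence readout: decreased luciferase signal marks inhibited growth of reporter-expressing P. falciparum in infected red cells (2% hematocrit, 0.05% parasitemia final), exposed to compound two generations (96 h, 37 C, 5% CO2).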
# Lassa entry inh = qHTS for Inhibitors of binding or entry into cells for Lassa Virus; Lassa virus pseudotype entry inhibition, cell reporter; Potency, µM (highest dose often 37.9 µM), usual class: inhibitors; 1.2% of 300,000 active; AID 540256, 2011; calls by dose curve; tested in HEK293 cells; further: nearly all actives have a fitted effect of over 50% in size
# Shiga inhibitor = A qHTS for Small Molecule Inhibitors of Shiga Toxin | Vero cells, Shiga toxin protein synthesis inhibition reporter | inhibition, % at 38.7 µM | 9.2% of 290,000 active | AID 2315, 2010; in the data active means inhibition mostly above about 28%, no sharp cut-off; inactive means mostly below about 43%
# MARV entry inh = qHTS for inhibitors of binding or entry into cells for Marburg Virus; Marburg virus pseudotyped entry inhibition, cell reporter; AID 540276, 2011; 1.8% of 300,000 active; Potency, µM (doses to about 37.8 µM), usual class: inhibitors; calls by dose curve; tested in HEK293 cells
# Numbers stand for hits; 0 = inactive; ? = inconclusive; - = no result shown; + = active, no number. This is a sample that favours compounds with a hit; in the whole collection about 19% have one here. Unless noted, the call rests on the fitted dose curve; in most records, active means well fitted inhibition curve with a large enough effect; inconclusive means small, poorly fitted or top-dose-only effect, or another doubt; inactive means no such curve, though single readings can be large or run the other way.
SMILES,Pf growth 48h,Cycloheximide cs,Pf growth 96h,Lassa entry inh,Shiga inhibitor,MARV entry inh
O=C1Nc2cc(Br)ccc2C1(O)c1ccccc1O (stereo not given),?,0,?,0,0,?
COc1ccccc1N=Nc1[nH]c2ccc(C)cc2c1O,0,22,?,?,32,?
CCOC(=O)C(C)(C)N(Cc1ccccc1C)S(=O)(=O)c1ccc(Cl)c([N+](=O)[O-])c1,?,0,2.62µM,0,0,?
N#Cc1c(NC(=O)COC(=O)C2CC3C=CC2C3)oc(-c2ccccc2)c1-c1ccccc1 (stereo not given),0,0,9.28µM,0,0,0
Cc1ccc(C)c(N2CCN(C(=O)CCS(=O)(=O)c3ccc4c(c3)NC(=O)C(C)S4)CC2)c1 (stereo not given),?,0,0,-,0,-
O=C(Oc1ccc(Br)cc1C(=S)N1CCOCC1)c1ccccc1,0,0,0,0,0,?
CCN(CC(=O)NCc1ccc(Cl)cc1)C(=O)c1cc(S(=O)(=O)NCc2ccccc2)ccc1C,?,0,?,0,0,?
CC(C)(C)NS(=O)(=O)c1ccc(C(=O)Nc2ccc3c(c2)OCO3)cc1,0,21,0,0,77,?
O=C1CCCN1CCCNc1ncnc2c1[nH]c1ccc(Cl)cc12,?,13.1,?,0,0,0
Cc1cc(NC(=O)c2c(-c3c(Cl)cccc3Cl)noc2C)n(C)n1,0,0,?,0,0,0
Cc1ccsc1/C=C/c1ccc2ccccc2n1,0,28,0,13µM,67,?
COc1ccc(-n2nnnc2SC(C)C(N)=O)cc1 (stereo not given),0,0,12µM,0,0,0
CCCOc1ccc(N2CC(C(=O)NC3=NCCS3)CC2=O)cc1 (stereo not given),0,0,?,0,0,0
CC(C(=O)C12CC3CC(CC(C3)C1)C2)N1CCOCC1 (stereo not given),0,0,1.9µM,0,-,0
O=C(O)C1C2C=CC(O2)C1C(=O)NC1CCCc2ccccc21 (stereo not given),0,0,0,0,0,0
CS(=O)(=O)N1CCC(C(=O)NCc2ccncc2)CC1,0,0,0,0,0,0
CC(=O)Nc1nc(C)c(-c2csc(Nc3ccccn3)n2)s1,0,37,?,0,90,?
COc1ccc(-c2nc(SCC(=O)NCC3CCCO3)c(-c3ccc(Cl)cc3)[nH]2)cc1 (stereo not given),-,-,-,0,-,0
Cc1ccc(S(=O)(=O)NNC(=O)C(O)(c2ccccc2)c2ccccc2)cc1,0,0,2.1µM,0,0,0
O=C(NCCCN1CCOCC1)c1sc2cc(Cl)ccc2c1Cl,0,0,0,0,0,?
CC(=O)c1ccc(OCCNS(=O)(=O)c2ccc(-n3cnnn3)c(C)c2)cc1,0,0,0,0,0,0
Cn1c(NC(=O)/C=C/c2ccccc2)cc(=O)n(C)c1=O,0,34,0,?,0,0
CC(C)CN1C(=O)/C(=C/c2ccco2)NC1=S,0,0,0,?,0,0
COC(=O)C(CCSC)NC(=O)c1cccc([N+](=O)[O-])c1 (stereo not given),0,0,0,0,0,0
COc1ccc(-n2c(C)cc(/C=N/Nc3nc(N4CCOCC4)nc(N4CCOCC4)n3)c2C)cc1,?,0,?,?,0,7.3µM
SMILES,Pf growth 48h,Cycloheximide cs,Pf growth 96h,Lassa entry inh,Shiga inhibitor,MARV entry inh
COc1cc(=O)n(C)c2cc(N(C)C)ccc12,0,0,-,0,0,0
Cc1cc(C(=O)N/N=C/c2cc([N+](=O)[O-])ccc2O)c2ccccc2n1,9.3µM,0,?,?,0,?
COc1ccc(COc2cc(-c3cccc(OC)c3)nc3ccc(NC(=O)c4cccnc4)cc23)cc1,2.9µM,0,2.3µM,15µM,0,0
COC(=O)C/C(C)=N/Nc1ccc(S(=O)(=O)N2CCCC2)cc1[N+](=O)[O-],0,0,0,-,0,0
Cc1c(C)c2ccc(OCC(=O)N3CCC[C@@H]3C(=O)O)c(C)c2oc1=O,0,0,0,-,0,-
Cc1ccc(/C=N/NC(=O)c2csc(C)c2)o1,0,23,?,?,+,0
CN1CCc2nc(NC(=O)c3cccc(S(=O)(=O)N4CCc5ccccc54)c3)sc2C1,5.9µM,0,0,0,0,?
CC1CCCCC1NC(=O)COC(=O)c1ccc2c(c1)NC(=O)CS2 (stereo not given),-,-,-,0,-,0
Cn1c(C2=C(O)CN(Cc3ccccc3)C2=N)[n+](C)c2ccccc21,0,0,0,0,0,?
CCN(CC)CCCN=Cc1c(-c2ccccc2)[nH]n(-c2nc3ccccc3s2)c1=O,0,0,0,0,0,0
CSc1ccccc1NC(=O)c1cc(-c2ccc3c(c2)OCO3)on1,0,0,0,0,61,0
NC(=O)c1cccc(C(N)=O)n1,0,0,8.3µM,-,0,-
